A short description of assay [1]: qHTS for identification of novel therapeutic agents for treatment of microphthalmiaassociated transcription factor (MiT) renal cell carcinoma (RCC) (AID 1963991; calls by dose curve). The settings on record: CellTiter-Glo, 48 h; for z-score: stronger effect = lower value. An outline of the steps: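 Viability of three TFE3-fusion renal carcinoma lines measured by CellTiter-Glo after 48 h treatment with each of 1912 compounds at 11 concentrations. Responses scaled between DMSO (100%) and empty wells (0%) before curve fitting.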
On the technique in general: Quantitative high-throughput screening tests each substance at several concentrations.

Assay [2] can be described thus: qHTS drug screen for cell cycle checkpoint inhibitors in PARPi-resistant BRCA-mutant ovarian cancer cell lines. (AID 1963452; calls by dose curve). The settings on record: PEO1/OlaR viability, CellTiter-Glo luminescence, 96 h; for Z-AUC: stronger effect = lower value. An outline of the steps:
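PEO1, PEO4 and PEO1/OlaR ovarian cancer cells, 600 per well, exposed 96 h at 37C to a dilution series. Viability read by CellTiter-Glo luminescence, normalized to DMSO and empty wells; activity summarized as Z-AUC.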

Assay [3] in a line: qHTS profiling for inhibitors of Plasmodium falciparum proliferation (AID 504749).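 As to activity, negative = inhibition: 0% = DMSO vehicle and full inhibition = artemisinin control.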 As to all read-outs here: nearly all actives have a fitted effect of over 60% in size. The settings on record: P. falciparum in erythrocytes, SYBR Green DNA, 72 h; for activity, negative = inhibition: at 12.8 µM (top of the series). An outline of the steps:
(§1)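 Parasite proliferation within erythrocytes, 72 h exposure. Endpoint: SYBR Green I fluorescence after overnight lysis at room temperature. Controls: 0.29 uM artemisinin, DMSO.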

In a further assay the test system is 3D7. The assay is described as above. The note with it: P. falciparum in erythrocytes, SYBR Green DNA, 72 h; series mostly up to 28.7 µM. An outline of the steps: as §1
Another assay relates to AA1029. Described as above. The note with it: P. falciparum in erythrocytes, SYBR Green DNA, 72 h; series mostly up to 28.7 µM. An outline of the steps: as §1
The next assay concerns AS120. The assay is described as above. The note with it: P. falciparum in erythrocytes, SYBR Green DNA, 72 h; series mostly up to 28.7 µM. An outline of the steps: as §1
The next assay concerns ATS189. Described as above. The note with it: P. falciparum in erythrocytes, SYBR Green DNA, 72 h; series mostly up to 28.7 µM. An outline of the steps:
as §1

In another assay the test system is ATS95. The description is as above. The settings on record: P. falciparum in erythrocytes, SYBR Green DNA, 72 h; series mostly up to 28.7 µM. An outline of the steps: as §1
The next assay has as its system C2A. The assay is described as above. The note with it: P. falciparum in erythrocytes, SYBR Green DNA, 72 h; series mostly up to 28.7 µM. An outline of the steps: as §1
The next assay concerns CP185. The assay is described as above. The settings on record: P. falciparum in erythrocytes, SYBR Green DNA, 72 h; series mostly up to 28.7 µM. An outline of the steps: as §1
Another assay concerns CP191. The description is as above. The settings on record: P. falciparum in erythrocytes, SYBR Green DNA, 72 h; series mostly up to 28.7 µM. An outline of the steps: as §1
A further assay has as its system CP192. The assay is described as above. The settings on record: P. falciparum in erythrocytes, SYBR Green DNA, 72 h; series mostly up to 28.7 µM. An outline of the steps:
as §1

A further assay deals with CP194. The description is as above. The settings on record: P. falciparum in erythrocytes, SYBR Green DNA, 72 h; series mostly up to 28.7 µM. An outline of the steps:
as §1

A further assay concerns CP201. The assay is described as above. The settings on record: P. falciparum in erythrocytes, SYBR Green DNA, 72 h; series mostly up to 28.7 µM. An outline of the steps:
as §1

The subject of a further assay is CP203. The description is as above. The settings on record: P. falciparum in erythrocytes, SYBR Green DNA, 72 h; series mostly up to 28.7 µM. An outline of the steps:
as §1

In a further assay the test system is CP211. The description is as above. The note with it: P. falciparum in erythrocytes, SYBR Green DNA, 72 h; series mostly up to 28.7 µM. An outline of the steps: as §1
The next assay has as its system CP215. The assay is described as above. The settings on record: P. falciparum in erythrocytes, SYBR Green DNA, 72 h; series mostly up to 28.7 µM. An outline of the steps: as §1
The next assay concerns CP217. The description is as above. The note with it: P. falciparum in erythrocytes, SYBR Green DNA, 72 h; series mostly up to 28.7 µM. An outline of the steps: as §1
Another assay has as its system CP237. The assay is described as above. The settings on record: P. falciparum in erythrocytes, SYBR Green DNA, 72 h; series mostly up to 28.7 µM. An outline of the steps:
as §1

The subject of a further assay is 7G8. The assay is described as above. The settings on record: P. falciparum in erythrocytes, SYBR Green DNA, 72 h; series mostly up to 28.7 µM. An outline of the steps:
as §1

Where [4] appears, read: TFE3-RCC UOK109 viability, measured here: UOK109 Z-AUC.
Setting [5] is: TFE3-RCC viability, measured here: UOK124 Z-AUC.
Setting [6] is: TFE3-RCC viability, measured here: UOK145 Z-AUC.
[7] abbreviates: measured here: PEO1 parental Z-AUC.

Each structure is given as a SMILES string. Results filed as inconclusive are left out. The source made the active and inactive calls. Unless noted, calls follow the shape of the dose curve; as a rule, active = well fitted inhibition curve with a large enough effect; inconclusive = small, poorly fitted or top-dose-only effect; inactive = flat fitted curve, though single readings scatter.
Potency is read from the fitted curve at half-maximal effect.

For the compound `O=C1c2c(O)cccc2[C@@H]([C@@H]2O[C@H](CO)[C@@H](O)[C@H](O)[C@H]2O)c2cc(CO)cc(O)c21`, the z-score in [1] (setting [4]) amounted to 0.509; in [1] (setting [5]), 0.726; in assay [1] (setting [6]) it was 0.571.

In the case of `OCCN1C[C@H](O)[C@@H](O)[C@H](O)[C@@H]1CO`, the z-score in assay [1] (setting [4]) stood at 0.705; in [1] (setting [5]) it was 0.522; in [1] (setting [6]), 1.03.

`CCC(C(=O)O)C1CCC(C)C(C(C)C(O)C(C)C(=O)C(CC)C2OC3(C=CC(O)[C@@]4(CC[C@](C)(C5CC[C@@](O)(CC)C(C)O5)O4)O3)C(C)CC2C)O1` (stereo partly drawn): the Potency in assay [2] is 1380 nM (active); in assay [3] (parasite line A), 1000 nM (active); in assay [3] (parasite line B) it was 1120 nM (active); in the assay on 3D7 it was 794 nM (active); in the assay with AA1029, 891 nM (active); with AS120 it was 631 nM (active). The Potency with ATS189 is 1260 nM (active); with ATS95, 1120 nM (active); in the assay on C2A, 1120 nM (active); in the assay on CP185, 1260 nM (active); in the assay with CP191 it was 1000 nM (active); in the assay with CP192, 849 nM (active). Moreover, the Potency in the assay with CP194 was 601 nM (active); in the assay on CP201, 953 nM (active); in the assay on CP203, 269 nM (active); with CP211, 536 nM (active); in the assay on CP215 it was 675 nM (active); with CP217, 1120 nM (active). For the same compound, the Potency in the assay on CP237 is 447 nM (active). The Z-AUC in assay [2] (setting [7]) is -1.77; in [2] (measured here: PEO4 Z-AUC) it was -1.98.

For `NC(=O)c1ncn([C@@H]2O[C@H](CO)[C@@H](O)[C@@H]2O)c1N`, the z-score was 0.684 in assay [1] (setting [4]), 0.695 in assay [1] (setting [5]) and 0.605 in [1] (setting [6]).

Regarding `COc1ccc([C@@H]2CNC(=O)C2)cc1OC1CCCC1`, the figures for the Z-AUC in [2], in assay [2] (setting [7]) and in [2] (measured here: PEO4 Z-AUC) were -0.0996 (inactive), -0.168 and 0.0398, respectively. For the same compound, the activity, negative = inhibition in assay [3] (parasite line A) is 9.55% (inactive); in [3] (parasite line B), -3.14% (inactive). Further, the Potency result in the assay with 3D7, in the assay with 7G8, in the assay on AA1029, in the assay with AS120, in the assay on ATS189 and in the assay on C2A was “inactive” in each case. Further, the Potency result in the assay on CP185, in the assay on CP191, with CP192, in the assay on CP194, in the assay on CP201 and with CP203 was “inactive” each time. The Potency result in the assay with CP211, in the assay on CP215, in the assay on CP217 and in the assay on CP237 was “inactive” in each case.

For `COC[C@H](NC(=O)c1cnc(C)s1)C(=O)N[C@@H](COC)C(=O)N[C@@H](Cc1ccccc1)C(=O)[C@@]1(C)CO1`, the Potency is 138 nM (active) in [2] and 3720 nM (active) in assay [1] (TFE3-RCC UOK109 viability, active = Z-AUC below -0.8 in all three lines). In addition, the Z-AUC in [2] (setting [7]) is -2.62; in assay [2] (measured here: PEO4 Z-AUC) it was -3.23. Further, the values for the z-score in [1] (setting [4]), in assay [1] (setting [5]) and in assay [1] (setting [6]) were -1.27, -0.856 and -2.57, respectively.
